D1 potentiator: human D1 dopamine receptor positive modulation. HEK293 TREx D1 cells, calcium flux, dopamine EC20 potentiation. potentiation, % at 10 µM. 360,000 compounds, 0.036% hits. AID 504651; in the data active = potentiation above about 30%; also: 0% is about no effect
Target sequence (P21728 whole entry, looked up): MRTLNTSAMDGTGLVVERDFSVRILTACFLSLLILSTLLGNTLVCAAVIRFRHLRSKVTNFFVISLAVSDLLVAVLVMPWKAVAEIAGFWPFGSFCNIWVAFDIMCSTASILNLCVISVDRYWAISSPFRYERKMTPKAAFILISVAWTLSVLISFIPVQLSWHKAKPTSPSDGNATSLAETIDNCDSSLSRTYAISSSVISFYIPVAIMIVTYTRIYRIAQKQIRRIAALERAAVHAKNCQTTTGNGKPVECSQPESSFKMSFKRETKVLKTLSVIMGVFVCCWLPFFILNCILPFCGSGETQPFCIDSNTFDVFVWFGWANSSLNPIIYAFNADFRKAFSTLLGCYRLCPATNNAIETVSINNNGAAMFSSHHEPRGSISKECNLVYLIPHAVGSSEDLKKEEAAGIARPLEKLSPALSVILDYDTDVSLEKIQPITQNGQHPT
D1 ag: activates the human D1 dopamine receptor; AID 504660; HEK293 T-REx D1 cells, calcium flux, agonist mode; activation, % at 2 µM; 360,000 compounds, 1% hits; in the data active = activation above about 30%; also: 0% is about no effect
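Inducible HEK293 T-REx D1 cells, force-coupled to calcium signalling, were plated at 4000 cells/well with tetracycline and held overnight at 30 C. After no-wash calcium dye loading, compound-evoked calcium rise over 180 s flagged agonists.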
TRPV1 potentiator: human TRPV1 potentiation | Q8NER1 | TRPV1-expressing cells, Fluo-8 calcium influx, capsaicin EC20 potentiation | potentiation, % at 8.33 µM | 320,000 compounds, 0.02% hits; in the data active = potentiation above about 80%; inconclusive = between about 30% and that limit; also: 0% is about no effect
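TRPV1-expressing cells were cultured overnight at 35.5C and loaded with Fluo-8 calcium dye for 40 to 90 min at room temperature. After a 10 s baseline, compound was added and calcium influx was read kinetically for 3 min (ex 480/em 520 nm).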
TRPV1 agonist: activates the human vanilloid receptor TRPV1 | 320,000 compounds, 0.19% hits | AID 540275 | activation, % at 8.33 µM | Q8NER1 | TRPV1-expressing cells, Fluo-8 calcium influx, agonist mode; in the data active = activation above about 80%; inconclusive = between about 30% and that limit; also: 0% is about no effect
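Fluo-8 calcium influx in TRPV1-expressing cells, kinetic read (ex 480/em 520 nm). Compound added and read 3 min for agonist activity, followed by capsaicin at EC20 final and 2 min further read for enhancement.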
D1 antag: blocks dopamine activation of the human D1 receptor. activity change, negative = inhibition, % at 10 µM. AID 504652. 360,000 compounds, 3.2% hits. P21728. HEK293 TREx D1 cells, calcium flux, dopamine EC80; active compounds read low; in the data active = activity change below about -30%; also: % is scaled to controls: 0 for no effect and ±100 for the full control effect
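Using tetracycline-induced force-coupled D1 Hek293 cells and a calcium dye, signals were followed for 180 s after compound, then for 180 s after EC80 dopamine, to detect inhibitors.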
Numbers without * were called inactive; ? = inconclusive; · = no result shown. Hits are enriched below; roughly 4.2% of the tested compounds scored in any of these assays.

SMILES	D1 potentiator	D1 ag	TRPV1 potentiator	TRPV1 agonist	D1 antag
CCN(CCCNC(=O)c1cc2c(=O)n(C)c3ccccc3c2s1)Cc1ccccc1	-2	-1	·	·	-36*
Cc1ccc(N2CCN(S(=O)(=O)N3CCOCC3)CC2)cc1C	2	1	-14	28	-31*
Cc1ccc(CC(=O)Nc2c(C(=O)N3CCN(c4ccccc4)CC3)oc3ccccc23)cc1	-1	-1	·	·	-4
COc1ccc(C(=O)ON=C2CCN(c3ccc([N+](=O)[O-])cc3)CC2)cc1	8	15	-15	7	-2
Cc1cc(/C=C2\SC(=S)N(Cc3ccco3)C2=O)c(C)n1-c1ccccc1	-1	31*	1	3	-20
Cc1ccc(Cn2c(C(C)NC(=O)c3ccccc3)nc3ccccc32)cc1 (stereo not given)	-5	18	·	·	15
CC(NC(=O)c1cc(-c2cccnc2)nc2ccc(Br)cc12)C1CCCO1 (stereo not given)	2	0	3	2	-34*
O=C(NCc1ccc(F)cc1)c1cc(Sc2ccc(F)cc2F)nc2ccccc12	-2	3	·	·	-11
CSc1nnc2c3ccccc3n(CCc3ccccc3)c2n1	-5	0	6	-1	-5
COc1cc(Nc2nc3ccccc3nc2NS(=O)(=O)c2ccc([N+](=O)[O-])cc2)cc(OC)c1OC	-20	1	1	14	-74*
CCOC(=O)C1=NN(C(=O)c2ccc(C)cc2)C(O)(c2ccc(Cl)cc2)C1 (stereo not given)	3	158*	-1	24	-28
CN(Cc1ccccc1)C(=O)c1nc[nH]c1C(=O)N1CCc2ccccc2C1	0	-1	5	-1	·
CCN(CC)S(=O)(=O)c1ccc(NC2CCN(Cc3ccccc3)CC2)nc1	-9	34*	-11	3	-38*
CC(C)c1ccc(Nc2cc(C(=O)NC3CCCCC3)c3ccccc3n2)cc1	2	0	·	·	15
CCCCN(CC)CCCNC(=O)c1ccc2c(c1)N(Cc1ccc(C)cc1)C(=O)c1ccccc1S2	0	51*	·	·	-33*
COc1ccc(-c2ncc(CN3CCC(CO)(Cc4cccc(OC)c4)CC3)cn2)cc1	6	39*	2	7	-1
Fc1ccc(CNC(=S)NC2CCCCCC2)cc1	-6	15	-14	?	-36*
CCC(Oc1ccccc1-c1nnc(-c2ccccc2)o1)C(=O)Nc1ccc(C(C)=O)cc1 (stereo not given)	2	0	·	·	5
CCOC(=O)C1CCN(c2ccc(C(N)=O)cc2[N+](=O)[O-])CC1	-4	11	-3	-3	-33*
COc1ccc(NC(=O)CC2C(=O)N(c3cccc(OC)c3)C(=O)N2Cc2cccnc2)cc1 (stereo not given)	2	0	·	·	-65*
COc1cccc(NC(=O)Cn2nc(C)c3c(C)n(-c4ccccc4)nc3c2=O)c1	-6	2	·	·	0
Nc1c(-c2nc(-c3ccc4c(c3)OCO4)cs2)c2ccccn2c1C(=O)c1ccccc1	1	0	·	·	-41*
COc1cccc(NC(=O)c2nnn(Cc3ccc(Br)cc3F)c2N)c1	4	39*	?	11	4
CCOc1ccc(-n2c(=O)c3c(C)c(C)sc3n(CC(=O)NCCc3ccccc3)c2=O)cc1	2	0	·	·	9
O=C(C1CCCN(S(=O)(=O)c2ccc(Br)s2)C1)N1CCN(c2ccccc2F)CC1 (stereo not given)	1	2	·	·	-8
SMILES	D1 potentiator	D1 ag	TRPV1 potentiator	TRPV1 agonist	D1 antag
O=C(NCCc1ccc(Cl)cc1)Nc1ccc(F)cc1	-8	13	3	?	-12
Cc1cc(NC(=O)/C=C/c2ccc(F)cc2)n(-c2nc3ccccc3[nH]2)n1	-8	5	-11	?	-36*
COc1ccc(NC(=O)C(NC(=O)/C=C\c2ccc3c(c2)OCO3)c2ccccc2)cc1 (stereo not given)	-1	5	·	·	3
CC1CC(N(C(=O)c2ccc(Cl)cc2)c2ccccc2)c2ccccc2N1C(=O)c1ccco1 (stereo not given)	-6	2	-1	2	-46*
COc1cc(-c2noc(C)c2-c2ccc(N(C)C)nc2)cc(OC)c1OC	0	89*	-22	?	-59*
Cc1cccc(Cn2cc(S(=O)(=O)c3ccccc3)c(=O)c3cc(F)c(N4CCOCC4)cc32)c1	-3	-2	·	·	-5
Cc1cc(C)c2c(=O)n(CC(=O)Nc3ccc(Cl)cc3)sc2n1	-10	23	-10	18	-39*
CCN1CCN(c2c(S(=O)(=O)c3ccc(OC)cc3)cnc3cc(OC)c(OC)cc23)CC1	-9	0	·	·	-40*
CC(C)(C)c1cc(NC(=O)c2cccc(S(=O)(=O)N3CCOCC3)c2)no1	-6	6	-7	80*	-12
CCOC(=O)c1sc(N2C(=O)c3oc4ccc(F)cc4c(=O)c3C2c2ccc(O)cc2)nc1C (stereo not given)	-1	1	·	·	8
CCc1ccc(CN(C(=O)c2cc(=O)c3ccc(C)cc3o2)C2CCS(=O)(=O)C2)cc1 (stereo not given)	-2	-1	·	·	2
CCC(Cn1nnc2ccccc2c1=O)NC(=O)Nc1cc(OC)cc(OC)c1 (stereo not given)	2	2	·	·	-7
O=S(=O)(Nc1ccc2c(c1)OCO2)c1cccc(Br)c1	-1	0	-4	9	-34*
CCN1C(=O)C(Cc2nc3ccccc3c(=O)n2-c2ccccc2)c2cc(Br)ccc21 (stereo not given)	-1	1	·	·	6
Cc1ccc(C(=O)N2CC(=O)Nc3ccc(Br)cc3C2c2ccc(F)cc2)cc1C (stereo not given)	1	3	·	·	17
Cc1ccc(C(=O)Nc2cccc(C(=O)OCc3cc(=O)n4c5c(sc4n3)CCCC5)c2)cc1	0	2	·	·	-1
COc1ccc(C(=O)Nc2ccc3nc(SCC(=O)N4CCc5ccccc54)sc3c2)cc1	0	4	·	·	13
O=C(NC1(C(F)(F)F)C(=O)Nc2c1c(=O)[nH]c(=O)n2CCc1ccccc1)c1ccc(Cl)cc1 (stereo not given)	2	5	·	·	-10
O=C(Nc1cc(-c2ccc(Cl)cc2)no1)c1ccc(F)cc1	-2	0	·	·	-6
CCCN1C=CC(=CC=C(C#N)C#N)C=C1	-1	129*	-10	?	-3
C=C[C@@H]1c2ccccc2N(S(=O)(=O)c2ccc(C)cc2)[C@H](c2ccc(C(F)(F)F)cc2)C1(C#N)C#N	-4	2	-1	1	-32*
Cc1ccc(-c2cc3nc(C)cc(C)n3n2)cc1	0	1	2	0	1
NC(=O)CS(=O)(=O)c1nc2ccccc2n1CC(=O)N1CCCCC1	-8	2	-12	0	-13
CCCC/C(O)=C1\C(=O)CC(C)(C)CC1=Nc1ccc(OC)cc1	-2	1	-11	21	15
COc1ccc(CCNc2ncnc3c2cnn3-c2ccc(C)c(Cl)c2)cc1	-4	3	·	·	-63*
Cc1cc2c(NC(=O)Nc3ccc(C(C)(C)C)cc3)cccc2nn1	-3	6	-6	114*	0

Assay outcomes deposited in PubChem BioAssay by National Center for Advancing Translational Sciences (NCATS).
